Akt phos inh: inhibitors of Akt phosphorylation; Neuro2A IGF-stimulated pAkt S473 HTRF, 20 min; stronger effect = lower value; hit rate 0.32% among 360,000; activity change, % for hits at 50 µM; in the data active = activity change below about -80%; inconclusive = mostly about -51% to -80%; note: % is set by controls: 0 for no effect and ±100 for the full control effect
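Single-point screen (50 µM final compound) in Neuro2A cells stimulated 20 min with 6 nM IGF at 37 deg C. After lysis, Ser473-phosphorylated Akt read by HTRF (ex 330 nm, em 615/665 nm) as the 665/615 ratio.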
FUS suppressor: rescues growth of FUS-expressing yeast; S. cerevisiae FUS-expressing, growth rescue, OD600, 24 h; Potency, µM (titrated, usually from 76.6 µM), actives largely listed as activators; hit rate 0.24% among 390,000;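 note: potency is the fitted concentration of half-maximal effect; plate controls were DMSO vehicle for no effect and reference control for full effect; nearly all actives have a fitted effect of over 55% in size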
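Absorbance at 600 nm, taken 24hr after compound addition, measured rescue of FUS-yeast growth at 30C. Induction used 2% galactose with seeding at OD 0.005. Controls: CP55940 from 92uM final, DMSO only.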
aSyn yeast inh: rescues yeast growth from alpha-synuclein toxicity; Yeast expressing alpha-synuclein, growth rescue, BacTiter-Glo, 24 h; Potency, µM (top dose mostly 46.1 µM), for inactives: at the highest dose growth rescue (activation), most hits filed as activators; hit rate 0.14% among 370,000; AID 652106; note: potency is the fitted concentration of half-maximal effect; % of control where 0% means no effect; nearly all actives have a fitted effect of over 65% in size
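Screening used galactose-induced yeast with toxic alpha-synuclein levels, exposed to compound for 24 hr at 30 deg C. Cell growth, read with BacTiter-Glo luminescence, gave the measured signal.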
Abeta rescue: restores growth of yeast expressing A-beta42 peptide | yeast expressing A-beta42, growth rescue, OD600, 48 h; response scale: 0% DMSO, 100% iron-clioquinol control | Potency, µM (highest dose often 46.1 µM), actives largely listed as activators | hit rate 0.063% among 410,000 | AID 1347071; note: potency is the fitted concentration of half-maximal effect; nearly all actives have a fitted effect of over 55% in size
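Growth rescue measured by 600 nm absorbance after 48 h yeast culture at 30 C with compound. Values normalized between DMSO and an equimolar ferric chloride plus clioquinol control.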
TDP-43 yeast inh: inhibitors of TDP-43 toxicity in yeast. TDP-43 expressing yeast growth rescue, BacTiter-Glo, 24 h. Potency, µM (titrated, usually from 46.1 µM), for the others: at the highest dose growth rescue (activation), actives largely listed as activators. hit rate 1.8% among 410,000. AID 652104; note: potency is the fitted concentration of half-maximal effect; % of control where 0% means no effect; nearly all actives have a fitted effect of over 50% in size
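Yeast cells expressing TDP-43 under galactose induction are exposed to compounds for 24 hr at 30 deg C. BacTiter-Glo luminescence measures growth, so protective compounds score as activators.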
* hit, by the source's call; i = inactive; u = inconclusive; x = not tested or not shown; ! = not active in a repeat; [ ] = remark or other dose. Most compounds without a hit are left out; they make up all but 2.3% or so of the library. Unless noted, calls come from the whole dose curve; as a rule, active = well fitted curve in the direction sought with a large enough effect; inconclusive = small, poorly fitted or top-dose-only effect, or another doubt; inactive = no such curve, though single readings can be large; an effect the other way counts as inactive or inconclusive.

SMILES	Akt phos inh	FUS suppressor	aSyn yeast inh	Abeta rescue	TDP-43 yeast inh
Cc1nc(Nc2ccccc2)sc1C(=O)c1ccc(F)cc1	i	i	0%	i	22µM*
CCOc1ccc(Cn2c(CNS(=O)(=O)c3cccs3)nc3cccnc32)cc1	x	i	x	i	-7%
Cc1ccc(C2CCN(C(=O)Nc3ccccc3)C2)cc1 (configuration not stated)	i	i	7%	i	10µM*
COc1ccc(C(O)c2nc(-c3cccs3)cs2)cc1 (configuration not stated)	i	i	18%	i	16µM*
COc1c(F)cccc1C1=CC(=O)C[C@H](c2ccc3c(c2)OCO3)C1	i	i	10%	i	22µM*
Cc1n[nH]c(C)c1N1C(=O)c2cccc3c(Br)ccc(c23)C1=O	-113%*	i	3%	i	6%
Cn1c(=O)c(-c2cccc(Cl)c2)c(O)c2ccccc21	i	i	7%	i	11µM*
Cc1ccc(CNC(=O)Cn2ccn(-c3cccc(Cl)c3)c(=O)c2=O)cc1	x	i	x	i	12%
CC(=O)N1CCCc2cc(S(=O)(=O)N3CCC(C(=O)Nc4ccc(C)cc4Cl)CC3)ccc21	x	i	x	i	16%
CCCCCCc1nc2c(=O)[nH]c3ccccc3c2o1	-87%*	i	1%	i	5%
COc1ccccc1C1N=C(Nc2nc3ccccc3o2)NC2=C1C(=O)CC(C)(C)C2 (configuration not stated)	x	x	6%	x	x
Cc1cc(C)cc(Nc2cc(C(=O)NC3CCC(C)CC3)c3ccccc3n2)c1 (configuration not stated)	x	i	x	i	-1%
COc1ccc(OC)c(C2C(C(=O)Nc3ccc(C)cc3)=C(C)Nc3nnnn32)c1 (configuration not stated)	x	i	-14%	i	26%
CCCC(=O)C1=C(c2cccc(OC)c2)N(C(=O)CCC)n2c(C)nnc2S1	x	u	x	i	28%
CC1CC(C)(C)N(C(=O)NC2CCCCC2)c2ccccc21 (configuration not stated)	i	x	-8%	i	14µM*
CCOc1ccc2c3c(c(=O)oc2c1OCC)CCCC3	i	i	-2%	i	22µM*
COC(=O)c1ccc(-c2ccc3c(c2)[C@]2(CCC[C@@H](OCc4ccccc4)[C@@H]2NC(=O)CCc2ccccc2)C(=O)N3Cc2ccccc2)cc1	x	i	x	x	x
COc1cc(OC)nc(-n2ncc(Br)c(Br)c2=O)n1	i	i	9%	i	11µM*
Cc1ccc2occ(CC(=O)Nc3c(C(=O)Nc4ccc(Cl)cc4)oc4ccccc34)c2c1	x	i	x	i	12%
COc1ccc(N2CCN(C(=O)c3ccc(N(C)S(=O)(=O)c4ccc(C)cc4)cc3)CC2)cc1	i	u	2%	i	13µM*
Cc1cccc(C(=O)OC(C)C(=O)N2CCc3ccccc3C2)c1C (configuration not stated)	i	x	6%	i	18µM*
CC(C)COc1ccc(C(=O)N2CCN(CCc3ccccn3)CC2)cc1	x	i	x	i	22%
Cc1ccc(-c2csc3ncnc(Cl)c23)cc1	i	i	3%	i	16µM*
Fc1ccc(-c2cc(-c3nc(-c4ccc(Cl)cc4)no3)[nH]n2)cc1	x	i	x	i	0%
CC(C)NC(=O)CCCOc1ccc(Cl)cc1Cl	i	i	12%	i	-17%
SMILES	Akt phos inh	FUS suppressor	aSyn yeast inh	Abeta rescue	TDP-43 yeast inh
O=C(CCSCc1cccc(Cl)c1)NCCc1ccc(Cl)cc1	i	i	2%	i	11µM*!
Cc1nn2c(C)c(C(=O)NCCc3ccccc3)cnc2c1-c1ccccc1	x	i	x	i	18µM*
COc1ccc(Nc2nc3ccccc3n3cnnc23)cc1Cl	i	i	5%	i	11%
Cc1cccc(NC(=O)c2ccc(N3CCOCC3)c([N+](=O)[O-])c2)n1	i	i	2%	i	u
COc1ccc(NC(=O)c2cc(CN3CCCC3)on2)cc1Cl	x	i	x	i	4%
COc1cccc(-c2ncnn2-c2sc3c(c2C#N)CCCCC3)c1OC	x	i	x	i	25%
Nc1c(C(=O)c2ccc(Br)s2)oc2ccccc12	i	i	0%	i	13µM*
COc1ccc(CC(=O)NCC(c2ccc(N(C)C)cc2)N2CCOCC2)cc1OC (configuration not stated)	x	i	x	i	21%
O=C1Nc2ccccc2C1Cc1ccc(Br)cc1 (configuration not stated)	x	i	x	u	16µM*
Nc1nc(=S)c2n[nH]nc2[nH]1	x	x	-1%	x	x
COc1ccccc1N1CCN(C(=O)COc2ccc(C)cc2Br)CC1	i	i	4%	i	u
CCCOc1cc(C)c(S(=O)(=O)NCc2cccs2)cc1C	i	i	10µM*	i	20µM*
CCC(NC(=S)NCc1ccc(F)cc1)c1ccc(C(C)C)cc1 (configuration not stated)	i	i	5%	7.1µM*	23%
COc1ccc(C(=O)Sc2ccc(C)cc2)cc1OC	i	i	-2%	i	11µM*
CCc1ccc(C2CC(=O)Nc3c2c(=O)n(C)c2ncnn32)cc1 (configuration not stated)	x	i	0%	i	-18%
O=C(Nc1cccc(-c2csc(Nc3ccc(Cl)cc3)n2)c1)c1ccccc1	i	u	-24%	i	u
COc1cc(C(=O)N(Cc2ccc(F)cc2)Cc2ccco2)cc(OC)c1OC	x	i	x	i	-2%
CC(=O)N(O)c1ccc(C=Cc2ccccc2)cc1	i	i	2%	i	14µM*
Brc1ccc(CSc2nnc(-c3cccnc3)o2)cc1	i	i	1%	i	-2%[9.22 µM]
COc1ccc([N+](=O)[O-])cc1NC(=O)CSCc1ccc(Br)cc1	i	i	2%	i	13µM*
COc1ccccc1C(=O)Nc1nnc(-c2ccc(F)cc2)o1	i	i	-2%	i	1%
COc1ccc(CCC(=O)NCc2ccc3c(c2)CCN3C(=O)c2cccc(C)c2)cc1	x	u	x	i	25µM*
COc1ccccc1C(C[N+](=O)[O-])c1c[nH]c2ccccc12 (configuration not stated)	i	i	u	i	20µM*
Cc1ccc(CNC(=O)c2ccc(CSCc3cccc(C)c3)o2)cc1	x	i	u	i	35µM*
Cc1cccc(CN2C(=O)c3ccccc3Sc3ccc(C(=O)N4CCCC4)cc32)c1	x	i	x	i	u

Assay outcomes from PubChem.
